Screens (PubChem BioAssay)
PfHsp90 yeast 2: inhibits growth of yeast expressing Plasmodium falciparum Hsp90 | inhibition, % at 9.4 µM | 0.32% of 310,000 active | S. cerevisiae expressing PfHsp90, BacTiter-Glo ATP, 48 h; yeast lacking PDR1 and PDR3 efflux regulators;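 active = every replicate shows inhibition above about 80%, whatever the replicate mean, limit read from the data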;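 also: 0% = DMSO neutral controls and 100% = 20 µM radicicol positive controls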
TIM10 inh: growth inhibitors of TIM10 yeast strain; 1.4% of 330,000 active; inhibition, % at 10 µM; S. cerevisiae TIM10 strain growth, BacTiter-Glo luminescence, 24 h; AID 463195;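 active = inhibition of 40% or more at the single tested concentration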;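 also: wild-type TIM10 isogenic control strain grown at permissive 25 °C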
tim23-1 inh: tim23-1 yeast growth inhibition; S. cerevisiae tim23-1 growth, BacTiter-Glo luminescence, 24 h; inhibition, % at 20 µM; 1.3% of 330,000 active; AID 463212;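 active = growth inhibition of the mutant yeast at or above 50%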;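 also: temperature-sensitive mutant grown at 25 °C; plate controls were DMSO-treated mutant yeast for no effect and medium wells lacking yeast for full effect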
Mot1-301 SUMO: blocks SUMOylation pathway, rescuing yeast Mot1-301 growth | S. cerevisiae Mot1-301 growth rescue, ATP luminescence, 38.5C; percent above DMSO median, 100 means doubled | growth rescue, % at 18.8 µM | 1% of 320,000 active;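 active = every valid replicate shows activation above 250% relative to neutral control wells; inactive = the rest, any valid replicate at or below 250%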;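 also: OY570 slx delta 5 strain wells were the positive control but not used for scaling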
tim10-1 inh: inhibits growth of tim10-1 mutant yeast; S. cerevisiae tim10-1 ts strain growth, BacTiter-Glo, 24 h; inhibition, % at 20 µM; 2.2% of 330,000 active;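 active = inhibition of at least 40%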;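 also: mutant grown at 25 °C; 0% = DMSO wells with yeast and 100% = wells holding no yeast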
The depositor's hits bear a star; ! = not confirmed by another sample. The list is not random: actives were taken first. Their share in the collection is about 4.4%.

Cc1ccc(NS(=O)(=O)c2ccc(N3CCN(c4ccc(O)cc4)CC3)c([N+](=O)[O-])c2)c(C)c1 was read as PfHsp90 yeast 2 96.1*, TIM10 inh -9.6, tim23-1 inh 19.9, Mot1-301 SUMO 213.0 and tim10-1 inh -18.2.
`O=C(Nc1ccc(F)cc1)c1ccc2c(=O)n3c(nc2c1)CCCCC3` gave PfHsp90 yeast 2 28.2, TIM10 inh 10.7, tim23-1 inh 14.4, Mot1-301 SUMO 2.1 and tim10-1 inh -8.9.
For CC1(C)N=C(SCC(=O)Nc2ccc(Cl)cc2)C(c2ccc(Cl)cc2)=N1 the results were PfHsp90 yeast 2 110.2*, TIM10 inh 34.5, tim23-1 inh 27.6, Mot1-301 SUMO -42.4 and tim10-1 inh 30.4.
Screening COc1ccc(C(=O)COC(=O)c2ccccc2O)c(OC)c1 returned PfHsp90 yeast 2 -7.3, TIM10 inh 15.0, tim23-1 inh 38.3, Mot1-301 SUMO -2.2 and tim10-1 inh 14.2.
Screening COc1ccc(C(C[N+](=O)[O-])C2(c3ccc(OC)c(OC)c3)C(=O)c3ccccc3C2=O)cc1 (centres undefined) returned PfHsp90 yeast 2 104.7* and Mot1-301 SUMO 70.7.
For Cc1ccc(/C=C2/NC(=O)N(Cc3ccc(Br)cc3)C2=O)o1 the results were PfHsp90 yeast 2 108.8*, TIM10 inh -16.7, tim23-1 inh 14.3, Mot1-301 SUMO 150.4 and tim10-1 inh 14.9.
O=C(CC1C(=O)NCCN1Cc1ccccc1)NCCC1=CCCCC1 (centres undefined) was read as PfHsp90 yeast 2 1.8, TIM10 inh 8.4, tim23-1 inh 23.2, Mot1-301 SUMO 20.1 and tim10-1 inh 15.3.
`COc1cccc(/C=C/c2ccc3cccc(O)c3n2)c1` gave PfHsp90 yeast 2 102.7*, TIM10 inh 15.3, tim23-1 inh 22.0, Mot1-301 SUMO -1.5 and tim10-1 inh 17.5.
Screening COc1ccc(S(=O)(=O)N=C2C=C(C)C(=O)C(C)=C2)cc1 returned PfHsp90 yeast 2 -13.4, TIM10 inh 7.1, tim23-1 inh 17.8, Mot1-301 SUMO 21.7 and tim10-1 inh 17.5.
For O=C(COC(=O)/C=C/c1cccc(Br)c1)Nc1cccc(S(=O)(=O)NC2=NCCC2)c1 the results were PfHsp90 yeast 2 -13.0, TIM10 inh 9.4, tim23-1 inh 14.2 and tim10-1 inh 4.2.
Screening CS(=O)(=O)N1CCC(C(=O)N2CCN(c3ccccc3F)CC2)CC1 returned PfHsp90 yeast 2 -2.1, TIM10 inh 3.7, tim23-1 inh 7.8, Mot1-301 SUMO 309.5* and tim10-1 inh -8.1.
For COc1ccc(-c2cc(C(F)(F)F)nc(S(C)(=O)=O)n2)cc1 the results were TIM10 inh 16.4, tim23-1 inh -40.8, Mot1-301 SUMO 589.5* and tim10-1 inh 6.0.
COc1ccc(Cl)cc1NC(=O)CN(C)C(=O)CCSc1ccc(C)cc1 was read as PfHsp90 yeast 2 -9.8, TIM10 inh 0.4, tim23-1 inh 32.7, Mot1-301 SUMO -2.0 and tim10-1 inh -7.4.
Screening N#Cc1ccc(C(=O)N(Cc2ccccc2)c2ccccc2)cc1 returned PfHsp90 yeast 2 11.5, TIM10 inh 18.8, tim23-1 inh 26.0, Mot1-301 SUMO -22.2 and tim10-1 inh 29.1.
Screening CCC(C)(C)n1nnnc1C(c1ccc2ncccc2c1)N1CCCC(C)C1 (centres undefined) returned PfHsp90 yeast 2 -10.9, TIM10 inh 21.5, tim23-1 inh 32.7, Mot1-301 SUMO 341.6* and tim10-1 inh 39.8.
Screening CCCCCCC(=O)N(O)C1CC(=O)N(c2ccc(F)cc2)C1=O (centres undefined) returned PfHsp90 yeast 2 109.1*, TIM10 inh 24.3, tim23-1 inh 31.2, Mot1-301 SUMO 194.5 and tim10-1 inh 31.8.
For Cc1ccc(S(=O)(=O)N(Cc2ccccc2F)C(=O)N2CCN(C)CC2)cc1 the results were PfHsp90 yeast 2 -8.2, TIM10 inh -2.6, tim23-1 inh 5.0, Mot1-301 SUMO -5.7 and tim10-1 inh 4.0.
COc1ccc(N=Nc2ccc(O)c3ncccc23)cc1 was read as PfHsp90 yeast 2 104.0*, TIM10 inh -2.9, tim23-1 inh 47.3, Mot1-301 SUMO -26.8 and tim10-1 inh 11.3.
`Cn1nnnc1Sc1ncnc2scc(Br)c12` gave PfHsp90 yeast 2 7.8, TIM10 inh 17.2, tim23-1 inh 29.0, Mot1-301 SUMO 342.0* and tim10-1 inh 10.4.
Screening CC(C)c1ccc(NCCC(=O)c2ccc(Br)cc2)cc1 returned PfHsp90 yeast 2 1.7, TIM10 inh -2.0, tim23-1 inh -15.4, Mot1-301 SUMO 324.0* and tim10-1 inh -9.4.
Screening CCOP(=O)(OCC)C(NC(=O)NS(=O)(=O)c1ccc(C)cc1)c1ccccc1 (centres undefined) returned PfHsp90 yeast 2 6.9, TIM10 inh 2.9, tim23-1 inh 5.5, Mot1-301 SUMO -13.8 and tim10-1 inh 12.8.
`COc1ccc(-c2nn(-c3ccccc3)cc2C(=O)N2CCN(S(=O)(=O)c3ccccc3[N+](=O)[O-])CC2)cc1` gave PfHsp90 yeast 2 99.3*.
Screening CCOC(=O)C1=C(COC(=O)CSc2ccc(C)cc2)NC(=O)NC1C (centres undefined) returned PfHsp90 yeast 2 3.2, TIM10 inh -2.7, tim23-1 inh 13.8, Mot1-301 SUMO 0.8 and tim10-1 inh -9.6.
`O=S(=O)(Cc1ccccc1Cl)N1CCN(Cc2ccc3c(c2)OCO3)CC1` gave PfHsp90 yeast 2 5.2, TIM10 inh 0.7, tim23-1 inh -6.0, Mot1-301 SUMO 277.3* and tim10-1 inh 10.4.
O=C(/C=C/c1cccs1)c1ccc(Br)cc1 was read as PfHsp90 yeast 2 0.6, TIM10 inh 17.4, tim23-1 inh 13.4, Mot1-301 SUMO 1.7 and tim10-1 inh 6.4.
For CCCCCCCCCC(=O)NNC(=O)c1c(O)c2ccccc2n(CCC)c1=O the results were PfHsp90 yeast 2 -1.0, TIM10 inh 5.6, tim23-1 inh 37.9, Mot1-301 SUMO -12.4 and tim10-1 inh -24.0.
`C/C(=N\NC(=O)c1nnn(-c2nonc2N)c1CN(C)c1ccccc1)c1cccs1` gave PfHsp90 yeast 2 -6.0, TIM10 inh 8.8, tim23-1 inh 2.3, Mot1-301 SUMO 9.6 and tim10-1 inh 22.9.
Screening Cc1cccc(N2CCN(S(=O)(=O)c3c(C)noc3/C=C/N(C)C)CC2)c1C returned PfHsp90 yeast 2 111.4*, TIM10 inh 22.7, tim23-1 inh 37.4, Mot1-301 SUMO 0.3 and tim10-1 inh 39.2.
For CC(C)C1Nc2c(O)cc(Cl)c([N+](=O)[O-])c2C2C=CCC21 (centres undefined) the results were PfHsp90 yeast 2 110.2*.
For COc1ccc(S(=O)(=O)NCc2ccccn2)c(C)c1C the results were PfHsp90 yeast 2 -32.6, TIM10 inh 0.7, tim23-1 inh 1.7, Mot1-301 SUMO 2.9 and tim10-1 inh -2.9.
`Cc1ccc(-n2nc3c(=O)n(CC(=O)NCCC4=CCCCC4)nc(C)c3c2C)cc1` gave PfHsp90 yeast 2 8.5, TIM10 inh -1.2, tim23-1 inh 5.6, Mot1-301 SUMO -10.3 and tim10-1 inh 2.9.
Screening CC(C)c1ccc(OCCCCN2CCCCC2)cc1 returned PfHsp90 yeast 2 24.6, TIM10 inh -25.5, tim23-1 inh -27.5, Mot1-301 SUMO 351.6* and tim10-1 inh -42.5.
